The target of one experiment is Albumin (Bos taurus) (UniProt P02769). Description: compounds binding labelled BSA control protein – biochemical, small-molecule microarray, Alexa647 label, 635/667 nm fluorescence, artefact control for SMM control protein annotation, profiling panel (AID 1118).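 Further: score merges 667 nm emission intensity and signal-to-noise per printed compound spot.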 The settings on record: BSA-A647 binding, fluorescence 635 nm, higher = more signal.
Experiment [1] in a line: probe aXIP binding to arrayed compounds – biochemical, NeuroSMM set, 635/667 nm fluorescence, primary screen (AID 1119).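 Further: probe is the protein aXip251-270 applied at 1 µg/mL to compound-printed slides; binding of probe to printed compounds measured as 667 nm fluorescence plus signal to noise.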 The conditions noted are these: small-molecule microarray, higher = more signal, called active from +8 up or from −8 down.
A short description of experiment [2]: probe aNOTCH3 binding on compound microarray – biochemical, small-molecule microarray, 635/667 nm fluorescence, primary screen (AID 1120).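 Further: probe is a biotin-tagged antibody raised against NOTCH3 rather than NOTCH3 protein; score merges spot fluorescence near 667 nm with spot signal to noise.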 The settings on record: higher = more signal.
Experiment [3] can be described thus: probe aNOTCH2 binding on compound microarray – biochemical, small-molecule microarray, 635/667 nm fluorescence, primary screen (AID 1121).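 Further: score merges feature fluorescence read at 667 nm with its signal to noise.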 The conditions noted are these: higher = more signal.
In experiment [4] the target is Carbonic anhydrase 2 (Homo sapiens) (UniProt P00918). The experiment can be described thus: compounds binding carbonic anhydrase 2 – biochemical, small-molecule microarray, Alexa647-labelled CAII, profiling panel (AID 1122). The settings on record: CAII-A647 binding fluorescence, higher = more signal.
A short description of experiment [5]: COS7 lysate on small-molecule microarray, probe aHis, 635 nm (AID 1123).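 Further: z-score combines 667nm fluorescence intensity with signal-to-noise per printed compound spot.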 The conditions noted are these: COS7 cell lysate, fluorescence, higher = more signal.
Experiment [6] is described as follows: probe aLAP1 signal on lysate-treated microarray – cell lysate, small-molecule microarray, COS7 lysate, primary screen (AID 1124).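 Further: lysate comes from COS7 cells expressing LAP1 and is applied at 0.3 µg/mL; score merges spot fluorescence near 667 nm with signal-to-noise over triplicate slides.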 The conditions noted are these: probe aLAP1, fluorescence, higher = more signal.
For a further experiment, the system named is Sam68 (KHDRBS1). The experiment can be described thus: compounds binding KHDRBS1 protein – biochemical, small-molecule microarray, 635 nm fluorescence, primary screen (AID 1125).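 Further: score merges 667 nm channel intensity with signal to noise over triplicate slides.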 The conditions noted are these: higher = more signal.
Experiment [7] deals with Chordin-like protein 2 (CHRDL2). Description: compounds binding chordin-like 2 – biochemical, small-molecule microarray, 635 nm fluorescence, primary screen (AID 1126).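 Further: printed compound slides probed with Chrdl2 protein at 4 µg/mL for 1 h at 4 C; score merges 667 nm emission intensity with signal to noise over three replicate slides.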 The conditions noted are these: fluorescence 635 nm, higher = more signal.
Experiment [8] deals with Concanavalin-A (Canavalia ensiformis) (UniProt P02866). Description: compounds binding concanavalin A lectin – biochemical, small-molecule microarray, Alexa647 label, 635 nm, artefact control for SMM control protein annotation, primary screen (AID 1127).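 Further: z combines 667 nm emission intensity with signal-to-noise across three replicate slides.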 The settings on record: ConA-A647 binding fluorescence, higher = more signal.
Experiment [9] can be described thus: compounds binding Alexa647 anti-His antibody – biochemical, small-molecule microarray, 635 nm fluorescence, artefact control for SMM control protein annotation, primary screen (AID 1128).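 Further: score merges feature fluorescence with signal-to-noise for each printed compound spot.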 The settings on record: higher = more signal.
For experiment [10], the system named is Human papillomavirus type 1a E7 protein (residues 1-88). Description: HPV1a E7 small-molecule binders, primary screen, biochemical, small-molecule microarray, residues 1-88, 635 nm (AID 1129). The settings on record: small-molecule microarray binding, fluorescence 635 nm; higher = more signal.
Experiment [11] addresses Focal adhesion kinase 1 (Homo sapiens) (UniProt Q05397). Description: PTK2 protein binding on printed compound slides – biochemical, small-molecule microarray, 635/667 nm fluorescence, BSA, DTT, primary screen (AID 1130).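 Further: composite of spot emission at 667 nm and signal to noise over triplicate slides.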 The settings on record: 635 nm fluorescence, higher = more signal.
Experiment [12] relates to Fibrinogen (Alexa647-labelled). The experiment can be described thus: Alexa647-fibrinogen binding to printed small molecules – biochemical, small-molecule microarray, 635/667 nm fluorescence, artefact control for SMM control-protein annotation, profiling panel (AID 1131).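 Further: z-score merges 667 nm fluorescence with per-spot signal-to-noise over triplicate slides.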 The conditions noted are these: fibrinogen-A647 binding fluorescence, higher = more signal.
Experiment [13] concerns the target Follistatin (Homo sapiens) (UniProt P19883). Description: FST protein binding to printed compounds – biochemical, small-molecule microarray, 635/667 nm fluorescence, primary screen (AID 1132). The conditions noted are these: 635 nm fluorescence, higher = more signal.
The target of experiment [14] is Fibroblast growth factor 2 (Homo sapiens) (UniProt P09038). The experiment can be described thus: basic fibroblast growth factor binding to printed compounds – biochemical, small-molecule microarray, 635/667 nm fluorescence, primary screen (AID 1133). The conditions noted are these: FGF2, fluorescence 635/667, higher = more signal.
Experiment [15] in a line: JC-1 mitochondrial potential readout, lung cancer cells – cell-based, A549, JC-1 fluorescence, basal, 24 h, 100 nL, profiling panel (AID 1138).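 Further: A549 lung adenocarcinoma cells under basal conditions with no added stimulus; test concentration not given here.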 The conditions noted are these: higher = more signal.
Another experiment deals with Lefty1. Description: Lefty1 protein binding to printed compounds – biochemical, small-molecule microarray, 635/667 nm fluorescence, primary screen (AID 1139). The conditions noted are these: fluorescence 635/667, higher = more signal.
In experiment [16] the test system is wheat germ agglutinin (Triticum aestivum), Alexa647-labelled. The experiment can be described thus: Alexa647-WGA lectin binding to printed small molecules – biochemical, small-molecule microarray, 635/667 nm fluorescence, artefact control for SMM control-protein annotation, profiling panel (AID 1140).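 Further: score merges 667 nm feature emission with signal to noise over triplicate slides.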 The settings on record: WGA-A647 binding, 635 nm fluorescence, higher = more signal.

Experiment [17] concerns the target Luciferin 4-monooxygenase (Photinus pyralis) (UniProt P08659). The experiment can be described thus: inhibition of purified Photinus pyralis luciferase – biochemical, luminescence, purified enzyme, 2006 set, primary screen (AID 1141).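 Further: cell-free assay with purified firefly luciferase at 100 ng per well in PBS; test concentration not given here.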 The settings on record: purified firefly luciferase, SteadyGlo luminescence, 30 min; higher = more signal, called active from +8 up or from −8 down.

The structures appear in SMILES notation. Calls of active or inactive are those of the source.

Chain of Focal adhesion kinase 1 (Homo sapiens) (Q05397 whole entry, looked up): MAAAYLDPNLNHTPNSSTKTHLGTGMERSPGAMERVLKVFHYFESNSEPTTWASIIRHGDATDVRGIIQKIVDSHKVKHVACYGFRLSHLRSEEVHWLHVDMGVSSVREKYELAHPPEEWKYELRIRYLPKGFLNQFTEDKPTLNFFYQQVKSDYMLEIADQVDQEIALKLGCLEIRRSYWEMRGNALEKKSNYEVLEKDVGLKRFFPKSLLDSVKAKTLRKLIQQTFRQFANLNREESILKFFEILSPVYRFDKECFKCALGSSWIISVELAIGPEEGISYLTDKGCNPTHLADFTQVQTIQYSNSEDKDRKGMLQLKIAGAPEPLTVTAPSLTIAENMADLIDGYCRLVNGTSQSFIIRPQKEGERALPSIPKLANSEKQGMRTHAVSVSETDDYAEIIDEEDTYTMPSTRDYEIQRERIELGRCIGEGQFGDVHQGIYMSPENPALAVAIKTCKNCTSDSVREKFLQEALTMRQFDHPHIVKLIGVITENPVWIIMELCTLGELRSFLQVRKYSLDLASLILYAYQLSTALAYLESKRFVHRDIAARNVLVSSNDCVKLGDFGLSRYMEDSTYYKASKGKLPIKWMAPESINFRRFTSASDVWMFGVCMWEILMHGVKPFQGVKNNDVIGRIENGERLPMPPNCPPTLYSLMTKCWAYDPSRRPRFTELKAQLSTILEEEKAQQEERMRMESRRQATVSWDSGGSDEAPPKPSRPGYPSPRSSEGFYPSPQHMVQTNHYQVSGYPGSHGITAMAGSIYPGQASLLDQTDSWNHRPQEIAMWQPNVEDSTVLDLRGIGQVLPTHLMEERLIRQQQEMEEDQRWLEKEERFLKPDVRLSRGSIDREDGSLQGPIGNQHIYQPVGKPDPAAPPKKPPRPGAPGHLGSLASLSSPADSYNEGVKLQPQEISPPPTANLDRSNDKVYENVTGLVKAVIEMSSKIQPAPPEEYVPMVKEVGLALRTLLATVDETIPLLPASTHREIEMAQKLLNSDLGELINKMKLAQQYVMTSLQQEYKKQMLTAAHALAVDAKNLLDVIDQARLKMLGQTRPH
Chain of Concanavalin-A (Canavalia ensiformis) (P02866 whole entry, looked up): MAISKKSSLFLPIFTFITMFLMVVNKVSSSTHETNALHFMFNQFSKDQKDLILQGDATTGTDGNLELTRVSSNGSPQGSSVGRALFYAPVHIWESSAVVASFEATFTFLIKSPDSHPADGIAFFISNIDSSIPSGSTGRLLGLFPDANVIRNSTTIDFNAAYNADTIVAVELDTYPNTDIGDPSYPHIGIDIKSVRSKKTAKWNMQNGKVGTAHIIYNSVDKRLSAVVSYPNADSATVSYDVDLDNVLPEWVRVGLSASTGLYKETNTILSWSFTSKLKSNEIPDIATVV
Chain of Follistatin (Homo sapiens) (P19883 whole entry, looked up): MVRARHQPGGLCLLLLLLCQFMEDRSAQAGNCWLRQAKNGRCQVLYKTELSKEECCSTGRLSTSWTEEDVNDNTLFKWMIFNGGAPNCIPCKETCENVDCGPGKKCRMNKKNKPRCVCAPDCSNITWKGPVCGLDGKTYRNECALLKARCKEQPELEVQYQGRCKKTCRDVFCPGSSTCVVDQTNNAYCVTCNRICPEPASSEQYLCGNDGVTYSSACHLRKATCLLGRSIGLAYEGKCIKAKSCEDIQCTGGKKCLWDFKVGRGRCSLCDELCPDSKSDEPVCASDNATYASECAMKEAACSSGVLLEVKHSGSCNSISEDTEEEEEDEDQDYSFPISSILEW
Chain of Fibroblast growth factor 2 (Homo sapiens) (P09038 whole entry, looked up): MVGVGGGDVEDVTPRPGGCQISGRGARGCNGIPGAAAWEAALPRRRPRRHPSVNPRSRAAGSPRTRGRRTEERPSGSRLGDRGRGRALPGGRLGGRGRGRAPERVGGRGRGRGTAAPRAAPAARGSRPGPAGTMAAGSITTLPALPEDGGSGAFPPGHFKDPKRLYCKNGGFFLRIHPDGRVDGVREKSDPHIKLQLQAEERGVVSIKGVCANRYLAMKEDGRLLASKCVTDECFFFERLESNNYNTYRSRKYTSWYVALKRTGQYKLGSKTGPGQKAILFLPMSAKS
Chain of Luciferin 4-monooxygenase (Photinus pyralis) (P08659 whole entry, looked up): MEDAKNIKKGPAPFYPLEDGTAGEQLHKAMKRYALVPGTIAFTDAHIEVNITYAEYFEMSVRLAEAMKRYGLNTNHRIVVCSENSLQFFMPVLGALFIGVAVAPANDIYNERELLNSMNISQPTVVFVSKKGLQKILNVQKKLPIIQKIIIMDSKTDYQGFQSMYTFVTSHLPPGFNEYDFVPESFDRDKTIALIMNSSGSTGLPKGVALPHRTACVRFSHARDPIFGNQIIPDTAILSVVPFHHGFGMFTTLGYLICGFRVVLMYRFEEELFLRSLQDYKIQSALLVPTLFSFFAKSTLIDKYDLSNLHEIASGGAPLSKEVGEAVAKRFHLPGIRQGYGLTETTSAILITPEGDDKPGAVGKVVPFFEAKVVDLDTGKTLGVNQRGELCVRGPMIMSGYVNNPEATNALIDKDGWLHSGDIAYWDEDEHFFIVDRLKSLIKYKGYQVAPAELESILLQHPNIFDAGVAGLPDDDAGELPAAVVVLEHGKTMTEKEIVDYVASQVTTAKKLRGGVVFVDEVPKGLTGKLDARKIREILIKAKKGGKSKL
Chain of Albumin (Bos taurus) (P02769 whole entry, looked up): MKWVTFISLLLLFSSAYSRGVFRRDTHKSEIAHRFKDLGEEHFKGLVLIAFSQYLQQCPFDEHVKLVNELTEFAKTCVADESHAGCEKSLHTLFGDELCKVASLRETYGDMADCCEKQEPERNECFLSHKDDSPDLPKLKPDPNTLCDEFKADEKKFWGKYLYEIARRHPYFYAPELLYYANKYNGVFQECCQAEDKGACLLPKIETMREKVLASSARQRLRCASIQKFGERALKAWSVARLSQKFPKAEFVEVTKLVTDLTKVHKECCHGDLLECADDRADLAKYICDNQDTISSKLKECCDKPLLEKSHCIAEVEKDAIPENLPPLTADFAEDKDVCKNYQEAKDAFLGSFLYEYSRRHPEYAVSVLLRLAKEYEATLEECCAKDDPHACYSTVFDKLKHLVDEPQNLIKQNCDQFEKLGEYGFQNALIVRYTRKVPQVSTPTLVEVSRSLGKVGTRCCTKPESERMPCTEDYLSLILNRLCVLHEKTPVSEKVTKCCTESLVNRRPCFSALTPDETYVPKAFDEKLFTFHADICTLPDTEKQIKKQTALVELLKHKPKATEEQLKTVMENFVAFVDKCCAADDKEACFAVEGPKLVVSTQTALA

For `CC(C)[Si](C#C[Si](C(C)C)(C(C)C)C(C)C)(O[C@H](C)c1cn([C@H](C)c2ccccc2)nn1)C(C)C`, the composite z-score was -0.0001 with Albumin (Bos taurus); -0.122 in [2]; -0.0632 in experiment [3]; 0.66 in experiment [4]; 0.386 in [5]; -0.13 in [6]. Further, the composite z-score came out at 1.16 in the experiment with Sam68 (KHDRBS1); 0.0747 in [7]; 0.927 in experiment [8]; 0.467 in [9]; 0.796 in experiment [10]; 0.768 in [11]. In addition, the composite z-score in experiment [12] was 0.179; in experiment [13], 0.465; in experiment [14], 0.261; in the experiment with Lefty1 it was 0.751; in experiment [16], 0.625. Also, the composite Z-score in experiment [1] was -0.097 (inactive). In addition, the z-score was 1.8 in experiment [15] and -1.4 (inactive) in experiment [17].
In the case of `O=C(NC1CC1)[C@@H]1c2ccccc2C(=O)N(Cc2ccccc2C(F)(F)F)[C@H]1c1ccc(CO)cc1`, the composite z-score with Albumin (Bos taurus) was 0.289; in experiment [2] it was 0.0194; in experiment [3] it was -0.0173; in experiment [4] it was 0.676; in [5], 2.26; in experiment [6], 0.234. For the same molecule, the composite z-score was 1.35 with Sam68 (KHDRBS1); 0.102 in experiment [7]; 1.08 in [8]; 0.911 in experiment [9]; 1.1 in experiment [10]; 0.829 in experiment [11]. The composite z-score in [12] was 0.428; in [13], 0.928; in experiment [14], 0.86; in the experiment with Lefty1, 0.159; in [16], 0.527. Further, the composite Z-score in experiment [1] is 2.36 (inactive). For the same molecule, the z-score in experiment [15] was 2.04; in [17] it was -0.945 (inactive).
Regarding `COCCCN1C(=O)[C@@]2(Cc3ccccc31)c1ccccc1C(=O)N(Cc1ccccc1Cl)[C@H]2c1ccc(CO)cc1`, the composite z-score with Albumin (Bos taurus) is -0.538; in experiment [2], -0.126; in experiment [3] it was -0.162; in [4] it was 0.106; in experiment [5], -0.0024; in experiment [6] it was 0.179. Further, the composite z-score in the experiment with Sam68 (KHDRBS1) is 0.0462; in [7], -0.272; in [8] it was 0.0915; in experiment [9], -1.15; in experiment [10] it was -1.53; in experiment [11], -0.557. Moreover, the composite z-score in experiment [12] is -0.358; in [13], -0.45; in [14], -0.0761; in the experiment with Lefty1, -0.348; in experiment [16] it was -1.02. For the same molecule, the composite Z-score in [1] was -0.17 (inactive). Moreover, the results for the z-score in experiment [15] and in experiment [17] were 0.83 and -1.13 (inactive), respectively.
As for `CC(C)N1CC=CC23O[C@@H]4/C=C\CCCOC(=O)C4[C@H]2C(=O)N(CCCO)[C@@H]3C1=O` (stereo not given in full), the composite z-score in the experiment with Albumin (Bos taurus) is -1.17; in [2], -0.249; in experiment [3] it was -0.125; in experiment [4], 0.962; in experiment [5], -0.0009; in [6], -0.745. For the same molecule, the composite z-score in the experiment on Sam68 (KHDRBS1) is -0.594; in experiment [7], -1.72; in experiment [8] it was -0.564; in experiment [9] it was -0.936; in [10], -1.26; in experiment [11] it was -0.134. For the same molecule, the composite z-score is -1.72 in [12]; -0.995 in experiment [13]; -1.23 in experiment [14]; -1.42 in the experiment on Lefty1; -0.965 in experiment [16]. The composite Z-score in experiment [1] is 1.73 (inactive). For the same molecule, the z-score in experiment [15] is 1.25; in experiment [17], -1.38 (inactive).
Consider `NCCCCCCNC(=O)[C@@H]1C[C@@H]2C(=O)N[C@@H](Cc3ccccc3)C(=O)N2[C@@H]1c1ccc(O)cc1`, for which the composite z-score in the experiment with Albumin (Bos taurus) was 0.676; in experiment [2] it was 0.0418; in [3], -0.112; in [4], 0.65; in experiment [5] it was 0.68; in experiment [6], 0.915. The composite z-score with Sam68 (KHDRBS1) stood at 1.06; in experiment [7], 0.283; in experiment [8], 1.12; in experiment [9], 1.94; in [10], 0.434; in experiment [11] it was 0.332. The composite z-score in [12] was 0.63; in experiment [13], 0.898; in [14] it was 0.312; in the experiment on Lefty1, 0.104; in experiment [16], 0.931. The composite Z-score in [1] is 0.755 (inactive). For the same molecule, the z-score in experiment [15] was 0.613; in experiment [17], -1.15 (inactive).
Consider `CCOC(=O)C[C@H]1[C@H](OC(=O)c2ccc(-c3ccccc3)cc2)[C@@H](NC(=O)c2ccccc2)c2cc(OCCCO)ccc2N1C(=O)c1ccccc1`, for which the composite z-score was 0.842 with Albumin (Bos taurus); 0.0162 in experiment [2]; -0.0232 in experiment [3]; 0.395 in experiment [4]; 1.67 in [5]; 0.658 in experiment [6]. For the same molecule, the composite z-score was 1.33 in the experiment with Sam68 (KHDRBS1); -0.519 in [7]; 0.818 in [8]; 0.698 in experiment [9]; 0.925 in [10]; 0.372 in experiment [11]. Also, the composite z-score is 0.851 in [12]; -0.129 in experiment [13]; 0.253 in experiment [14]; -0.0764 in the experiment with Lefty1; 0.646 in [16]. The composite Z-score in experiment [1] is 0.0948 (inactive). In addition, the figures for the z-score in [15] and in experiment [17] were 2.3 and -0.517 (inactive), respectively.

Source of the values: PubChem BioAssay.
